The results in this text go back to PubChem BioAssay (NCI).

This is part of a sample that, as a whole, favours compounds with a hit. Of some 83,000 tested, about 20% had one in any assay.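 Negative percent growth values reflect cell death: -40 means 40% of the cells present at the start died, and -100 means all died.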 Activity calls are given as the source filed them.

The test has as its system SW-620 colon. In words: NCI-60 one-dose screen, 48 h (100 = growth as untreated, 0 = no growth, -100 = all killed). As to conditions: 10 µM unless noted. The protocol: Growth inhibition of the SW-620 human tumor cell line is measured as a screen for anti-cancer activity. Cells are grown in 96 well plates and exposed to the test compound for 48 hours. Compounds are tested at a single concentration, which is 10^-5 M for most compounds. The reported endpoint is percent growth (GI% or GIPRCNT), where numbers from 0 - 100% represent growth inhibition, and numbers from -100% - 0 represent cell death. For example, a value of 40 represents 60% growth inhibition. A value of 0 means no net growth occurred over the course of the experiment. A value of -40 indicates 40% of cells at the beginning of the experiment died by the end of the experiment. A value of -100 means all cells are dead at the end of the experiment.
NCI-60 Human Tumor Cell Lines Screen was performed using the standard one-dose NCI protocol, which is described in more detail at https://dtp.cancer.gov/discovery_development/nci-60/default.htm.
Compounds with GIPRCNT values below 10 were considered active. Activity score was based on GIPRCNT using the following formula: […]
Score is 0 for GIPRCNT values of 100 or above, 50 for GIPRCNT values of 0, and 100 for GIPRCNT values of -100.
On to `CC(C)(c1ccccc1)c1cc(O)c(C(C)(C)c2ccccc2)cc1O`, for which the growth is 31.3% (inactive). With `O=C(Nc1ccc(Cl)cc1)c1cc(-c2ccc(Cl)cc2)c2sc(=O)[nH]c2n1` the figure was 8.1% (active); with `COc1ccc(/C=C/C(=O)CCC(=O)O)cc1OC`, 105% (inactive); with `COc1ccccc1CNCCCN1C(=O)c2ccc3c4c(ccc(c24)C1=O)C(=O)N(CCCNCCCN)C3=O`, -7.85% (active).

`COc1cccc(-c2cc(-c3cccs3)c(C#N)c(=O)[nH]2)c1`: the growth is 105% (inactive).

`COc1cc(-c2nc(-c3ccc(-c4nc5ccc(F)cc5[nH]4)cc3)no2)cc(OC)c1OC`: the growth is 55.3% (inactive). With `Cc1ccc([C@H]2c3[nH]c4ccccc4c3C[C@H]3C(=O)N(CCCCCCC(=O)NO)CC(=O)N23)cc1` the figure was 36.5% (inactive); with `NNC(=O)CSc1nc2scc(-c3ccccc3)c2c(=O)n1-c1ccccc1`, 112% (inactive); with `N=C(N)c1ccc(-c2ccc(-c3ccco3)o2)cc1F`, -11.3% (active). With `NNc1ccc(S(N)(=O)=O)cc1` the figure was 97.3% (inactive). With `O=C1c2cccc3cccc(c23)C(=O)N1CCCCCCCCCCN1C(=O)c2cccc3cccc(c23)C1=O` the figure was 104% (inactive); with `CCC(=O)NC1=C(Cl)C(=O)C(NC(=O)CC)=C(Cl)C1=O`, -72.1% (active); with `O=C(CCCCCCN1CC(=O)N2[C@@H](c3ccc(Cl)c(Cl)c3)c3[nH]c4ccccc4c3C[C@H]2C1=O)NO`, 33% (inactive). For `C=C1C(=O)O[C@H]2[C@H]1CC/C(COC(=O)NCc1c[nH]c3ccc(OC)cc13)=C\CC[C@@]1(C)O[C@@H]21`, the growth was -57.6% (active). With `CC(C)(C)c1cc(C[P+](c2ccccc2)(c2ccccc2)c2ccccc2)cc(C(C)(C)C)c1O` the figure was 10.6% (inactive); with `Clc1ccccc1CNc1c2ccccc2nc2ccccc12`, 9.61% (active); with `CCNC(=O)c1ccc2c(c1)nc(-c1ccc(Cl)cc1)n2-c1cc(C(C)(C)C)[nH]n1`, 42.7% (inactive).

`CC1=C(O)C(=O)CC1`: the growth was 108% (inactive). With `CCCCOc1nc2ccccc2cc1/C=C/c1cc(/C=C/c2cc3ccccc3nc2OCCCC)n(-c2ccccc2)n1` the figure was 101% (inactive); with `CN(C)CCCn1c(=O)c2cc([N+](=O)[O-])ccc2c2cnc3[nH]ccc3c21`, 33.1% (inactive); with `Oc1ccccc1-c1nnc(COc2ccc(Cl)cc2Cl)o1`, 51.2% (inactive).

Take `COc1cc(C)c(Cl)cc1C1=NN(c2ccc(S(N)(=O)=O)cc2)C(/C=C/c2ccccc2)C1` (stereo not given): the growth was 43.9% (inactive). With `NC(N)=NC1CCCCC1` the figure was 100% (inactive); with `Clc1ccc(-c2cnc3c(-c4ccnc(N5CCNCC5)c4)cnn3c2)cc1`, -50.4% (active). Turning to `CCN1C(=O)C(C)C=C(C)C=C1C` (stereo not given), the growth was 114% (inactive). For `O=C1C(Cl)=C(Nc2cccc3ccccc23)C(=O)c2ccccc21`, the growth was 68.9% (inactive).

For `Cc1c(C(=O)CCl)c(=O)n(-c2ccccc2)n1C`, the growth is 36.6% (inactive).

Turning to `COc1ccc(C(=O)OC2C(OC3C(O)COC(O[C@H]4C[C@H]5[C@@H]6CC=C7C[C@@H](O)CC[C@]7(C)[C@H]6CC[C@]5(C)[C@H]4[C@H](C)C(=O)CCC(C)C)C3OC(=O)C(C)C)OCC(O)C2O)cc1` (stereo not given in full), the growth is -19.5% (active).

`NC(N)=N/N=C/c1cccc(Cl)c1Cl`: the growth was -4.72% (active).

On to `COc1cnc2c(c1)C(=O)c1c-2n(CCCN2CCCC2)c(=O)c2cc(Cl)ccc12`, for which the growth was -89.4% (active).

Take `CCNCCCn1c2c(c3ccc(Cl)cc3c1=O)C(=O)c1cc(OC)cnc1-2`: the growth is -64.5% (active). Turning to `Clc1cccc(CNc2c3ccccc3nc3ccccc23)c1`, the growth was 12% (inactive). With `COc1cc(C2CC(c3ccc(Cl)cc3)=NN2C(C)=O)ccc1Oc1nc2c(c(=O)n(C)c(=O)n2C)n1C` (stereo not given) the figure was 98.1% (inactive); with `CCOc1cc(/C=N\NC(=O)C[N+](C)(C)C)ccc1O`, 110% (inactive). On to `CN(C)c1ccc(/C=C\c2cccc[n+]2C)cc1`, for which the growth is 22.4% (inactive).

On to `CNC1=C([N+](=O)[O-])C(c2ccccc2O)C(C#N)=C(c2cccs2)O1` (stereo not given), for which the growth is 99.9% (inactive).

For `CCCCCCCCCCCCNC(=O)N[C@H](C(=O)N[C@H]1/C=C/OCCNC(=O)/C=C/[C@H](C(C)C)NC1=O)C(C)C`, the growth was 48.1% (inactive). Turning to `N=C(N)c1ccc(-c2ccc(-c3cccs3)s2)cc1F`, the growth was -62.8% (active). With `C(=Nc1ccc(-c2ccc(N=Cc3ccccc3)cc2)cc1)c1ccccc1` the figure was 106% (inactive).

With `O=C1OCC2=C1C(c1ccccc1)c1cc3c(cc1N2CCO)CCC3` (stereo not given), the growth was 21.5% (inactive).
